# Measured values taken from ChEMBL document CHEMBL4513216, “Probing the Open Global Health Chemical Diversity Library for Multistage-Active Starting Points for Next-Generation Antimalarials” (ACS Infect Dis, 2020).
# Out of some 65,000 compounds screened, about 2,100 (3.2%) showed an effect of 50% or more. The median lay at about -52%. This excerpt belongs to a sample that is enriched for strong results.
# System: Plasmodium falciparum
# Assay: Screen against P. falciparum Asexual Blood Stage (ABS), at 5uM
# Type: functional, Dd2
# Conditions: tested at 5 uM
row,SMILES,INHIBITION
1,CCCC12CN3CC(C)(CN(C1)C3c1[nH]c(=O)[nH]c(=O)c1C)C2=O (configuration not stated),-167%
2,CCS(=O)(=O)N1CCOC2(CCCN(Cc3ccccn3)C2)C1 (configuration not stated),-69.2%
3,O=C(Cc1cccc(F)c1)N1CCN2C[C@H](Oc3cncnc3)C[C@H]2C1,-93.1%
4,Clc1ccc(-c2ccc(C3CNCCO3)nc2)cc1 (configuration not stated),85.9%
5,Cc1ccc2c(c1)CN(C(=O)c1cccs1)C(CN(C)C)CO2 (configuration not stated),77.3%
6,Cc1cc(CN2C[C@@H]3COC[C@]3(c3nnc(C)o3)C2)no1,-26.2%
7,O=C(c1ccccc1-n1cnnn1)N1CCC2(CC1)OCCO2,-76.9%
8,CCOC(=O)N1CCC(NC(C)Cc2cc(C)n[nH]2)CC1 (configuration not stated),-139%
9,CO[C@H]1CN(CC2CCOCC2)[C@@H]2CCCO[C@H]12,-48.2%
10,CN1CCN(Cc2ccco2)Cc2cccnc21,-15.8%
11,Cc1ccccc1C1(C(=O)NCCN2CCC(C)CC2)CCOCC1,85.3%
12,COc1cccc(CC(C)NC(=O)NCCc2cccnc2)c1 (configuration not stated),-58.4%
13,Cc1cccnc1N1CC2(CCN(Cc3cnn(C)c3)C2)C1,23.4%
14,CSc1nccc(N2CCC3(CCCN(CC4CC4)C3)C2)n1 (configuration not stated),-48.7%
15,Cc1csc(CN2CCC[C@]3(C[C@@H](Oc4ccccn4)CO3)C2)n1,-213%
16,c1cnc(NC[C@H]2OC[C@@H]3CCN(Cc4ccncc4)C[C@@H]32)nc1,-102%
17,Cc1cnccc1NCCNC1CCN(CC(C)C)CC1,80%
18,Cc1ccc2c(n1)N(CC(C)C)CCN(S(C)(=O)=O)C2,-82.4%
19,CCc1noc(C)c1C(=O)NCC(c1ccc(C)cc1)N(C)C (configuration not stated),71.4%
20,N#Cc1cccc(CN2C[C@@H]3CN(c4ncccn4)C[C@@H]3C2)c1,19%
21,Fc1ccccc1Sc1ccccc1CNC1=NCCN1,77.4%
22,O=C(CN1CCN(C(=O)Cc2ccc3c(c2)OCCO3)CC1)NC1CC1,-148%
23,Cn1c(CN2CCCCC2)cc(=O)c(O)c1CN1CCCCC1,81.8%
24,Cc1nc(CN2CCCC3(CCN(c4cccnc4)C3=O)C2)cs1 (configuration not stated),-34.3%
25,COc1cc(CNCCNC(=O)c2ccc(O)cc2)ccc1SC,26.9%
26,CN(C)CCN1CCN(Cc2ccco2)Cc2cccnc21,11.9%

row,SMILES,INHIBITION
1,COCC1CN(c2ccc(C#N)c(Cl)c2)CCO1 (configuration not stated),-35.5%
2,CN(C(=O)c1ccon1)[C@@H]1CCC[C@@H](Oc2ccccc2)[C@@H]1O,79.8%
3,CN(C)C(=O)COC[C@H]1CC[C@@H]2[C@@H](CCN2Cc2ccccn2)O1,-79.4%
4,Cc1cccc(CN2CCC23CCCNC3)n1 (configuration not stated),12%
5,COc1ccc(CNC(C)Cn2cccn2)cc1F (configuration not stated),-60.6%
6,CC(=O)N1C[C@H]2CNC[C@@]2(C(=O)NCCCOc2cccnc2)C1,-133%
7,CC(O)CN1CCC(CNCc2cccc(C(F)(F)F)c2)CC1 (configuration not stated),83.1%
8,CC(C1CCN(Cc2c(Cl)ccc(O)c2Cl)CC1)N1CCN(C)CC1 (configuration not stated),87.2%
9,Fc1ccc(-c2nccnc2C2CCCNC2)cc1 (configuration not stated),76.6%
10,CC(C)N1CCO[C@H]2CN(C(=O)Cc3cccs3)C[C@H]21,-102%
11,Cn1cc(CN2CCCC(CCc3ccccc3C(F)(F)F)C2)cn1 (configuration not stated),87.9%
12,Cc1ccccc1-n1cc(C2=CCN(CCN3CCOCC3)CC2)cn1,-4.21%
13,COc1ccc(-c2n[nH]cc2C2SCC(=O)Nc3[nH]ncc32)cc1 (configuration not stated),-21.3%
14,COCCNc1c(C#N)c2c(c3nncn13)CN(C)CC2,-128%
15,COCCN1CCO[C@@H]2CN(S(=O)(=O)c3cccnc3)C[C@@H]2C1,-76.3%
16,Cc1ccc2[nH]c(-c3cn(C4CCNCC4)nn3)nc2c1C,85.5%
17,Clc1cccc2c3c([nH]c12)CCN(Cc1cc2n(n1)CCCNC2)C3,89.7%
18,COCCN(C)Cc1cc(Cl)ccc1OCC(O)CN1CCCCCC1 (configuration not stated),83.9%
19,Cc1nc(C)c(CC(=O)N2C[C@H]3CC[C@@H](C2)N(CC2CC2)C3)s1,-79.3%
20,CCc1[nH]c(C2(N)CCCCC2)nc(=O)c1C,-30.6%
21,CCS(=O)(=O)c1nnc([C@@H](N)Cc2ccccc2)o1,-131%
22,Cc1noc(C)c1CN1C[C@@H]2COC[C@H](C(=O)N3CCCO3)[C@@H]2C1,-23.5%
23,Cc1cc(NCCc2c[nH]cn2)nc(-c2cccnc2)n1,-108.15%
24,c1cc(COC[C@@H]2CCC[C@@]23CNCCO3)ccn1,7.1%
25,CCn1ccnc1CN1CCCN(C(=O)Cc2ccc(C)nc2)CC1,-85.3%
26,Cc1ncsc1CN1C[C@@H]2CN(Cc3cccnc3)CCO[C@@H]2C1,-49.8%

row,SMILES,INHIBITION
1,Cc1ccsc1CN(Cc1cccnc1)C1CC(C)(C)NC(C)(C)C1,81.4%
2,CC(C)[C@@H]1CN(C(=O)C2(c3ccccc3)CCN(C)CC2)C[C@H]1N(C)C,83.7%
3,O=C(N[C@@H]1CN[C@H]2CCCO[C@H]21)c1cnccn1,-120%
4,O=C1NCC2(CCCN(Cc3cccnc3)C2)Oc2ccccc21 (configuration not stated),-134%
5,CN(C[C@@H]1CCC[C@@H]2CN(Cc3cccnc3)C[C@@H]21)C1CC1,56.5%
6,CCN(CC)c1nc(Nc2cccc(C(C)O)c2)nc2ccccc12 (configuration not stated),84.5%
7,CC(C)C1CN(c2cccc(C#N)n2)CCCN1CC1CC1 (configuration not stated),84.3%
8,c1cnc(N2CCC3(COCCN(CC4CCOCC4)C3)C2)nc1 (configuration not stated),-26.6%
9,O=C(Cc1ccccc1)N1CCC2(CCN2Cc2ccc(F)cc2)C1 (configuration not stated),-12.1%
10,CN1C[C@@H]2C[C@H](C(=O)Nc3cccnc3)[C@H](C1)O2,-69.3%
11,CN(c1ncnc2ccccc12)C1CCCN(c2cccnn2)C1 (configuration not stated),74.4%
12,Cc1ccc(CN2CCC3(CC2)C(=O)N(C)c2ccccc23)s1,3.77%
13,CO[C@@H]1CCN(C2CCOCC2)C[C@@H]1Cc1ccccc1,80.8%
14,O=C(CC1CCCC1)N1C[C@@H]2C[C@@H]1CN2,-57.9%
15,CCC(O)CN1CCN(C(=O)Cc2ccc(OC)cc2OC)CC1 (configuration not stated),-2.14%
16,COc1ccc(CNC(C)c2ccccc2Cl)c(OC)c1OC (configuration not stated),75.6%
17,C1CCC(c2nc3c(c(N4CCN5CCCC5C4)n2)CCNCC3)C1 (configuration not stated),77.4%
18,CCc1nc(CN2CCN(C(=O)Cc3c(C)noc3C)CC2)cs1,-46.1%
19,Cc1noc(C)c1CN1CCO[C@H]2CN(Cc3nccn3C)C[C@H]21,-35.4%
20,c1cc(COC[C@]23COC[C@H]2CN(Cc2ccsc2)C3)ccn1,41.6%
21,CCC(=O)N1CCN(Cc2cnc(C)nc2)[C@H]2CS(=O)(=O)C[C@H]21,-106%
22,Cc1cccc(CN2CC[C@H]3[C@H]2CCN3Cc2cnn(C)c2)n1,-127%
23,Cn1cc(C2NC3(CCCC3)C(=O)N2CC2CC2)c(=O)n(C)c1=O (configuration not stated),-43.9%
24,CCc1[nH]c(C2(N)CCCC2)nc(=O)c1C,-32.3%
25,CC[C@@H]1N(CC2CC2)CCC[C@]12CCC(=O)N2,-57.5%
26,CC(C)N1CCO[C@H]2CN(Cc3cc[nH]n3)C[C@H]21,-62.4%

row,SMILES,INHIBITION
1,CC(C)CNC(=O)N1C[C@H]2CCN[C@H]2C1,14%
2,CCC(O)CN1CCN(C(=O)Cc2nc(-c3ccco3)oc2C)CC1 (configuration not stated),-62.9%
3,CN(CC1Cc2ccccc2CN1C)C(=O)Cc1cccs1 (configuration not stated),-12.1%
4,Cc1noc(C)c1CN1CC2(CCCCN2C)CC1=O (configuration not stated),-15.4%
5,Cc1cc(CNC(C)Cn2cncn2)ccc1Br (configuration not stated),-29.8%
6,CCc1cc(CN2C[C@@H]3CC[C@H]2CN(C2Cc4ccccc4C2)C3)on1,88.2%
7,CN(C)C(=O)N1CCCC2(CCN(Cc3ccncc3)C2)C1 (configuration not stated),-29.6%
8,c1ccc(CN2CC[C@H]3CO[C@H](CNc4ncccn4)[C@H]3C2)cc1,-6.23%
9,O=C(Cc1ccncc1)N1C[C@@H]2CC[C@H]1CN(Cc1cccnc1)C2,10.9%
10,O[C@@]1(c2ccccn2)CC[C@H]2CN(Cc3cccc(Cl)c3Cl)C[C@H]21,39.6%
11,COc1ccc(C(C)NCc2cscn2)cc1Cn1cccn1 (configuration not stated),71.6%
12,Cc1cccc(CN2CCCCC23CCNC3)n1 (configuration not stated),25.4%
13,N#Cc1cccc(N2CCCC3(CNCCO3)C2)n1 (configuration not stated),-104%
14,CCC[C@H]1CN(c2nc(CO)cs2)C[C@@H]1NC(=O)C1(COC)CC1,71.7%
15,Cc1cnn(CC(C)NCc2ccncc2)c1 (configuration not stated),0.596%
16,CC(=O)c1cc(CC(=O)N2CCN(CCOc3ccccc3)CC2)cs1,7.62%
17,CCOc1ccc(Br)cc1C1CCCCN1 (configuration not stated),78.2%
18,c1ccc(-c2cc(CN3C[C@H]4CC[C@@H](C3)N(CC3CCC3)C4)on2)cc1,88.4%
19,O=C(c1c[nH]cn1)N1CCC(F)(F)C2(CCN(c3cccc(F)c3)C2)C1 (configuration not stated),86.2%
20,Cc1nc(CN2CCCC(CCc3ccc(F)c(F)c3)C2)c[nH]1 (configuration not stated),81.9%
21,Nc1cc(-c2cccc3c2CCNC3)ncn1,-47.8%
22,OCCN1CCOC2(CCCN(c3ncccn3)C2)C1 (configuration not stated),-14.1%
23,COc1ccc(CCN)cc1-c1ccc(O)cc1,85.6%
24,Cc1ccc2nc(C)c(C)c(C(=O)N[C@H]3COC[C@@H]3N3CCCC3)c2c1,-47.2%
